These results are taken from PubChem BioAssay AID1491 (National Center for Advancing Translational Sciences (NCATS), 2009).

Values joined by “and” are separate entries in the source; they are usually repeats but may differ in a detail not shown here. Equal values may be shown once. Inconclusive results are not listed. Values without a mark were called inactive. Active and inactive are the calls of the source. Calls follow the shape of the dose curve; as a rule, active = well fitted inhibition curve with a large enough effect in the main read-out, with a control signal flat; inconclusive = small, poorly fitted or top-dose-only effect, or a change in a side signal; inactive = flat fitted curve, though single readings scatter.
Potency is read from the fitted curve at half-maximal effect.

Sequence of Neuropeptide S receptor (Homo sapiens) (Q6W5P4 whole entry, looked up): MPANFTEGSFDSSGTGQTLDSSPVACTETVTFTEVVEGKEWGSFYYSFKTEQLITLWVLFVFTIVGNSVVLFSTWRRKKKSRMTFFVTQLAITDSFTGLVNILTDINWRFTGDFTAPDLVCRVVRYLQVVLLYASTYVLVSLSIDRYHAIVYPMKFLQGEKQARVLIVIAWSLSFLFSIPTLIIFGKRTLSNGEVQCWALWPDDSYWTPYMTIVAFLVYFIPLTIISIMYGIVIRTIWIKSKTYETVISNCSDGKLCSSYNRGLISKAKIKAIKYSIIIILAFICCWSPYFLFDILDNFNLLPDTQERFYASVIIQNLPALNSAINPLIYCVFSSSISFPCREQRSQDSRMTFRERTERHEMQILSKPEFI

The test concerns the target Neuropeptide S receptor (Homo sapiens) (UniProt Q6W5P4). Nature of the test: Confirmation Concentration-Response Assay for Antagonists of the Neuropeptide S Receptor: cAMP Signal Transduction.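 As to activity change, negative = inhibition: 0% = DMSO with NPS and full inhibition = wells lacking NPS.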 The settings on record: CHO-NPSR cells, cAMP TR-FRET, antagonist mode; series mostly up to 22.3 µM; activity change, negative = inhibition: at the top concentration. The essentials:
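LANCE TR-FRET cAMP read-out: 665/620 nm emission ratio, with the 620 nm donor channel also reported, after 2 h RT detection. Stably transfected CHO-NPSR cells got compound titrations and 100 nM NPS in stimulation reagent for 60 min at 37C. IC50 came from Hill fits.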
With `C=CC1(C)CC(=O)C2(O)C(C)(O1)C(OC(C)=O)C(O)C1C(C)(C)CCC(O)C12C` (stereo not drawn), the activity change, negative = inhibition was 6.07% [at 0.188 µM].
Same read-out and setting: then `C/C(=N\NC(=S)NC1CCCCC1)c1c(F)cccc1F`, with -12%; and `CN(C)c1ccc(N2CN=C3SCC(=O)N3C2)cc1`, with 20.4%.
Turning to `COc1ccc(NC(=O)/C(Cl)=C(/Cl)S(=O)Cc2ccc(C)cc2)cn1` (stereo not drawn), the Potency is 2.24 µM (active).
For the molecule `CC1CCCc2sc3nc(N4CCN(CCO)CC4)n4ncnc4c3c21` (stereo not drawn), the “activity change, negative = inhibition” value is 17.5%.
Turning to `CC1(C)O[C@@H]2C[C@H]3[C@@H]4C[C@H](F)C5=CC(=O)CC[C@]5(C)[C@H]4[C@@H](O)C[C@]3(C)[C@]2(C(=O)CO)O1`, the “activity change, negative = inhibition” value is -6.23%.
On the same count and under the same terms, then `CN(C)c1nc(=Nc2cccc(Cl)c2)ss1`, with -8.2%.
On to `CC1CCCCN1S(=O)(=O)c1ccc(C(=O)Nc2sccc2C(N)=O)cc1` (stereo not drawn), for which the Potency is 12.6 µM (active) and 14.1 µM (active).
With `Nn1c(COc2ccccc2)nnc1SCc1cc(=O)[nH]c2ccccc12`, the “activity change, negative = inhibition” value was 8.5%.
Regarding `N=c1c2c(ccn1Cc1ccccc1)Oc1ccc3ccccc3c1C2c1ccccc1` (stereo not drawn), the Potency was 2 µM (active).
For `COc1ccccc1C1c2c(ncn(-c3ccccc3)c2=N)Oc2ccc3ccccc3c21` (stereo not drawn), the Potency was 17.8 µM (active).
In the case of `O=C(Nc1cc(=O)[nH]c2nc(-c3ccc(Cl)cc3)nn12)c1ccccc1`, the Potency is 3.98 µM (active).
As for `COc1ccccc1-c1nnc(SC2CCc3ccccc3NC2=O)s1` (stereo not drawn), the “activity change, negative = inhibition” value was -30%.
Turning to `O=C1CC(NCc2ccncc2)C(=O)N1c1ccccc1` (stereo not drawn), the “activity change, negative = inhibition” value was 7.53%.
Still for that read-out and setting: then `CC(=O)c1c(C(C)=O)c(C)n(NC(=O)c2cccnc2)c1C`, with 0.909%.
As to `COc1ccc(/C=C2\CCCC3C2=NN(C(=O)c2ccco2)C3c2ccc(OC)c(OC)c2)cc1OC` (stereo not drawn), the Potency result was “inactive”.
Take `COc1ccc(O)c(/C=N/Nc2nc(Nc3ccccc3)nc(-n3nc(C)cc3C)n2)c1`: the “activity change, negative = inhibition” value was -1.82%.
The same measure, in the same setting: then `CCc1ccc2oc(-c3cc(N)cc(C)c3O)nc2c1`, with 14.2%.
On the same count and under the same terms, to `NC(=O)c1ccsc1NC(=O)c1ccc(S(=O)(=O)N2CCCC2)cc1` belongs -20.8%.
The same measure, in the same setting: then `CCOC(=O)c1cnc(-n2nc(C)cc2C)nc1NC1CCCC1`, with -9.26%; and `NC(=S)N/N=C/c1ncc(C(F)(F)F)cc1Cl`, with -8.43%; and `CN(CC(=O)NCc1ccc(F)cc1)S(=O)(=O)c1cccc2nsnc12`, with 7.19%.
With `Cc1cc(OCC(=O)c2ccc(Br)cc2)ccc1N1C(=O)CCC1=O`, the “activity change, negative = inhibition” value was -12.9%.
Same read-out and setting: then `Cc1nn(C(=O)c2cccs2)c(N)c1-c1ccccc1`, with 0.84%.
On the same count and under the same terms, then `S=C(Nc1ccccn1)c1ccccn1`, with 1.64%.
For `COc1ccc2nc(NC(=S)N(C)C)sc2c1`, the “activity change, negative = inhibition” value was -7.19%.
Same read-out and setting: then `C=CCOc1c(Cl)cc(CNc2ccc(N(C)C)cc2)cc1OC`, with -13.4%; and `Cc1ccc2nc3ccc(N4CCCCCCC4)nn3c(=O)c2c1`, with -5.95%.
As to `C/C(=N\Nc1ncc(Cl)cc1Cl)c1ccccn1`, the Potency is 5.62 µM (active).
Regarding `CC(=O)n1nc2nc(C)cc(C)c2c1N`, the “activity change, negative = inhibition” value is 8.9%.
Same read-out and setting: then `CCn1cc(C(=O)NCC2CCCO2)c(=O)c2cc(S(=O)(=O)N3CCCCCC3)ccc21` (stereo not drawn), with 17.2%; and `O=[N+]([O-])c1cc2c(cc1/C=N/n1c(-c3ccccc3)n[nH]c1=S)OCO2`, with -1.53%; and `CN(C)c1ccc(N=Cc2ccco2)cc1`, with -23%.
Still for that read-out and setting: then `O=C(CSC1=NCCS1)Nc1ccnc2ccccc12`, with -13.8%.
With `CC1(C)Cc2c(c(N3CCOCC3)nc3sc4c(NCC5CCCO5)nnnc4c23)CS1` (stereo not drawn), the “activity change, negative = inhibition” value was -12.8%.
Same read-out and setting: then `Cc1cccc(-c2nnc(SCc3cc(=O)[nH]c4ccccc34)n2C)c1`, with -8.22%.
The same measure, in the same setting: then `C(=C\c1ccccc1)/C=N/N1CCN(c2ccccn2)CC1`, with 5.88%; and `Nc1ccc(-c2nc3c(Cl)cc(N)cc3[nH]2)cc1`, with -9.8%.
